# Measurements: PubChem BioAssay (Tox21)
# Records with an inconclusive call do not appear. Entries that show only a call come without a potency. Calls of active or inactive are those of the source. The call rests on the fitted dose curve; in most records, active means well fitted cell-killing curve with a large enough effect in the repeat runs; inconclusive means weak or mixed curves, or effect the other way; inactive means no such curve, though single readings can be large or run the other way. Positions of bridges follow the written chain, without caps; N, C: chain ends. Non-standard residues stand in square brackets, D forms with d. Residues, ends and D or L forms follow the SMILES beside them. *: point of attachment. X1 = CC[C@@H](C)[C@@H](N)C1=N[C@H](C(=O)*)CS1; d(aIle) = CC[C@H](C)[C@@H](N)C(=O)O; dOrn = NCCC[C@@H](N)C(=O)O
# Assay: qHTS assay to identify small molecule antagonists of the thyroid receptor (TR) signaling pathway - cell viability counter screen (AID 743064); further: nearly all actives have a fitted effect of over 50% in size
# Details: GH3.TRE-Luc viability, CellTiter-Fluor, 24 h; series mostly up to 70.3 µM
# Summary of the method: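 Fluorescence from CellTiter-Fluor, added after 23.5 h exposure at 37 °C, reported viability of GH3.TRE-Luc cells co-treated with compound and 1 nM T3. Measured in the same wells as the luciferase TR readout.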
row,Structure (SMILES),Potency
1,C/C(=C\C(=O)OCCCCCCCCC(=O)O)C[C@@H]1OC[C@H](C[C@@H]2O[C@H]2[C@@H](C)[C@H](C)O)[C@@H](O)[C@H]1O,inactive
2,CC(C)[C@H](NC(=O)[C@H](CC(=O)O)NC(=O)[C@H](CCCCN)NC(=O)[C@@H](N)CCCN=C(N)N)C(=O)N[C@@H](Cc1ccc(O)cc1)C(=O)O (H-RKDVY-OH),inactive
3,NC(=O)[C@@H]1CCCN1C(=O)[C@H](Cc1cnc[nH]1)NC(=O)[C@@H]1CCC(=O)N1,inactive
4,CC[C@H]1OC(=O)[C@H](C)C(=O)[C@H](C)[C@@H](O[C@@H]2O[C@H](C)C[C@H](N(C)C)[C@H]2O)[C@](C)(OC)C[C@@H](C)C(=O)[C@H](C)[C@H]2N(CCCCn3cnc(-c4cccnc4)c3)C(=O)O[C@]12C,inactive
5,C[N+](C)(C)CCOP(=O)(O)OP(=O)([O-])OC[C@H]1O[C@@H](n2ccc(N)nc2=O)[C@H](O)[C@@H]1O,inactive
6,Cc1cnc(C(=O)O)c[n+]1[O-],inactive
7,C=CC1=C(C(=O)O)N2C(=O)[C@@H](NC(=O)/C(=N/OCC(=O)O)c3csc(N)n3)[C@H]2SC1 (stereo in doubt),inactive
8,O=P(O)(O)C(O)(Cn1ccnc1)P(=O)(O)O,inactive
9,C=CC[N+]1([C@H]2C[C@H]3[C@@H]4CC[C@H]5C[C@H](O)[C@@H](N6CCOCC6)C[C@]5(C)[C@H]4CC[C@]3(C)[C@H]2OC(C)=O)CCCC1,inactive
10,CC[C@@H](C)[C@@H](N)C1=N[C@H](C(=O)N[C@@H](CC(C)C)C(=O)N[C@@H](CCC(=O)O)C(=O)N[C@@H](C(=O)N[C@@H]2CCCCNC(=O)[C@@H](CC(N)=O)NC(=O)[C@@H](CC(=O)O)NC(=O)[C@@H](Cc3cnc[nH]3)NC(=O)[C@@H](Cc3ccccc3)NC(=O)[C@@H]([C@H](C)CC)NC(=O)[C@@H](CCCN)NC2=O)[C@@H](C)CC)CS1 (X1-LE[d(aIle)][dK][dOrn][dI][dF][dH][dD][dN]; lactam 4-C),inactive
11,Nc1cc(Cl)c(NC2=NCCN2)c(Cl)c1,inactive
12,CCOc1ccc(NC(=S)Nc2ccc(OCC)cc2)cc1,inactive
13,CCc1ncnc2cc(OC)c(OC)cc12,inactive
14,Cc1cc(=O)c(C(=O)N[C@@H](C(=O)N[C@@H]2C(=O)N3C(C(=O)O)=C(CSc4nnnn4C)CS[C@H]23)c2ccc(O)cc2)c[nH]1,inactive
15,CC12CCC(C[N+](C)(CCC[N+](C)(C)C)C1)C2(C)C (configuration not stated),inactive
16,CN1C(=O)C[C@@H](C(=O)N[C@@H](Cc2cnc[nH]2)C(=O)N2CCC[C@H]2C(N)=O)NC1=O,inactive
17,COC(=O)[C@H]1[C@H]2C[C@H]3c4[nH]c5ccccc5c4CCN3C[C@H]2CC[C@@H]1O,inactive
18,CC[C@@H](C)[C@H](N)C(=O)O,inactive
19,C/C(=C(/CCO)SSCC1CCCO1)N(C=O)Cc1cnc(C)nc1N (configuration not stated),inactive

row,Structure (SMILES),Potency
1,C=C(Nc1ccc(OCC)cc1)Nc1ccc(OCC)cc1,inactive
2,O=C(O)/C=C/C(=O)Nc1ccc(S(=O)(=O)Nc2nccs2)cc1,inactive
3,CC(C)=CCC/C(C)=C/CC/C(C)=C/CC/C(C)=C/CC1=C(C)C(=O)c2ccccc2C1=O,inactive
4,CO/N=C(\C(=O)N[C@@H]1C(=O)N2C(C(=O)O)=C(CSc3nc(C)c(CC(=O)O)s3)CS[C@H]12)c1csc(N)n1,inactive
5,COc1ccc(/C=C/C(=O)O)cc1,inactive
6,CO/N=C(\C(=O)N[C@@H]1C(=O)N2C(C(=O)[O-])=C(C[n+]3cccc4c3CCC4)CS[C@H]12)c1csc(N)n1,inactive
7,NCC1CCC(C(=O)O)CC1 (configuration not stated),inactive
8,CCN(CC)CCOC[C@H]1O[C@@H](O)[C@H](OCCN(CC)CC)[C@@H](O)[C@@H]1O,inactive
9,CCC(=O)OC(OP(=O)(CCCCc1ccccc1)CC(=O)N1C[C@H](C2CCCCC2)C[C@H]1C(=O)O)C(C)C (some centres not stated),inactive
10,CC(C)=CCC/C(C)=C/CC/C(C)=C/CC/C=C(\C)CC/C=C(\C)CCC=C(C)C,inactive
11,CCCCCCCCCC(=O)NO,inactive
12,NCCO/C=C/[C@H](N)C(=O)O,inactive
13,N=C(N)n1cccn1,inactive
14,Nc1c(CC(=O)O)cccc1C(=O)c1ccccc1,inactive
15,Cc1ccc(C(C)(C)c2ccc(C)cc2)cc1,inactive
16,CO[C@H]1C[C@H](O[C@H]2[C@H](C)[C@@H](O[C@@H]3O[C@H](C)C[C@H](N(C)C)[C@H]3O)[C@@H](C)C[C@]3(CO3)C(=O)[C@H](C)[C@@H](O)[C@@H](C)[C@@H](C)OC(=O)[C@@H]2C)O[C@@H](C)[C@@H]1O,inactive
17,CC[C@H]1OC(=O)C[C@@H](O)[C@H](C)[C@@H](O[C@@H]2O[C@H](C)[C@@H](O[C@H]3C[C@@](C)(O)[C@@H](O)[C@H](C)O3)[C@H](N(C)C)[C@H]2O)[C@@H](CC=O)C[C@@H](C)C(=O)/C=C/C(C)=C/[C@@H]1CO[C@@H]1O[C@H](C)[C@@H](O)[C@@H](OC)[C@H]1OC,inactive
18,O=C1c2c(O)cccc2[C@H]([C@@H]2O[C@H](CO)[C@@H](O)[C@H](O)[C@H]2O)c2cc(CO)cc(O)c21,inactive
